In the library only some 0.95% were active in any assay of this set; here they are far more common.
RE007 growth inh: less growth of the S. pombe RE007 Vpr strain | S. pombe RE007 Vpr strain, BacTiter-Glo ATP luminescence, 24 h | Potency, µM (doses to about 92.2 µM), most hits filed as inhibitors | 0.21% of 360,000 active | AID 651644; active = well fitted falling curve with a large enough effect; inconclusive = small, poorly fitted or top-dose-only effect; inactive = no such curve, though single readings can be large or run the other way; note: nearly all actives have a fitted effect of over 50% in size
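Fission yeast strain RE007, carrying one chromosomally integrated HIV-1 vpr copy, was seeded at OD 0.01 in PMG+AL medium with 23 nL pinned compound. After 24 h at 30 °C and 99% humidity, viability was read by BacTiter-Glo luminescence.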
LmPK inhibitor: blocks Leishmania mexicana pyruvate kinase activity | Q27686 | purified LmPK, Kinase-Glo ATP luminescence, 1 h | Potency, µM (doses to about 57.5 µM), hits mostly inhibitors | 0.37% of 290,000 active
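Purified LmPK (0.1 nM) with 0.5 mM PEP and 0.1 mM ADP in imidazole buffer pH 7.2 with MgCl2/KCl, 1 h at room temperature. ATP formed was read by luciferase luminescence and normalized to no-enzyme and uninhibited controls.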
Giardia FBPA inh-1: inhibitors of Giardia lamblia fructose-1,6-bisphosphate aldolase. Potency, µM (highest dose often 59.6 µM), actives largely listed as inhibitors. 0.71% of 290,000 active. A8B2U2. purified Giardia FBPA. AID 2451; note: nearly all actives have a fitted effect of over 55% in size
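40 nM FBPA preincubated 10 min at RT with compound (up to 57.5 uM final), then substrate plus GAPDH/TPI/NAD/arsenate coupling and diaphorase/resazurin added. Fluorescence read after 20 min at RT, 525/598 nm.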
TbPYK inhibitor: blocks Trypanosoma brucei pyruvate kinase; Q57TT1; TbPYK enzyme, Kinase-Glo Plus ATP luminescence, 45 min; Potency, µM (top dose mostly 76.8 µM), actives largely listed as inhibitors; 0.12% of 410,000 active; AID 624173; note: nearly all actives have a fitted effect of over 50% in size
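In this concentration-response screen, enzyme-free wells defined baseline while DMSO plates tracked drift. Each reaction combined TbPYK, substrate, compound and 130 uM ADP for 45 min at room temperature. Kinase-Glo Plus luminescence gave the signal.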
Giardia growth: blocks growth of Giardia lamblia trophozoites; shares compounds with Giardia FBPA inh-1; Giardia lamblia trophozoite growth inhibition; Potency, µM (titrated, usually from 57.5 µM), most hits filed as inhibitors; 5% of 1,500 active; AID 2785;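 note: trophozoites exposed to compound for 48 h at 37 °C; nearly all actives have a fitted effect of over 70% in size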
Mammalian tox: toxic to mammalian cells in Giardia aldolase counter-screen. mammalian cell viability counter-screen, qHTS. 4% of 1,500 active. shares compounds with Giardia FBPA inh-1. AID 2786. Potency, µM (doses to about 57.5 µM), usual class: inhibitors;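 note: Chinese hamster ovary cells used as mammalian cytotoxicity surrogate; viability measured as cellular ATP by luminescence; compound exposure lasted 48 h before reading; nearly all actives have a fitted effect of over 60% in size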
Giardia FBPA inh-2: confirmation of Giardia fructose-bisphosphate aldolase inhibitors; shares compounds with Giardia FBPA inh-1; purified Giardia aldolase enzyme activity, qHTS; Potency, µM (top dose mostly 57.5 µM), hits mostly inhibitors; 5% of 1,500 active; AID 2787; note: nearly all actives have a fitted effect of over 45% in size
Rabbit FBPA inh: blocks rabbit muscle aldolase in Giardia aldolase selectivity test; shares compounds with Giardia FBPA inh-1; Rabbit muscle FBPA enzyme inhibition, selectivity counter-screen; Potency, µM (doses to about 57.5 µM), usual class: inhibitors; 4% of 1,500 active; note: nearly all actives have a fitted effect of over 60% in size
Target sequence (P00883 whole entry, looked up): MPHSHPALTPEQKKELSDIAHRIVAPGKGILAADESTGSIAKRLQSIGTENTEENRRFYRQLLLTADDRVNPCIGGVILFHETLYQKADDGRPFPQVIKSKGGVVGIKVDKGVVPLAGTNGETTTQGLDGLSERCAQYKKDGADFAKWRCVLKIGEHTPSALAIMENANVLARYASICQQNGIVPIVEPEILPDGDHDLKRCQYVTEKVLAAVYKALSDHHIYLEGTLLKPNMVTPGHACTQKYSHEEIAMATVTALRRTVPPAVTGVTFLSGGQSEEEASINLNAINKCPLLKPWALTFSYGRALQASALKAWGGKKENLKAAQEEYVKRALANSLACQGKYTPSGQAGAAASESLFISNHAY
GAPDH counter: GAPDH inhibition flagged for Giardia aldolase hits. shares compounds with Giardia FBPA inh-1. GAPDH coupling enzyme counterscreen, biochemical, qHTS. Potency, µM (titrated, usually from 57.5 µM), hits mostly inhibitors. 6% of 1,500 active. AID 2795; note: nearly all actives have a fitted effect of over 55% in size
Hits are given with their value; [ ] = another dose, or the depositor's remark. Unless noted, calls come from the whole dose curve; as a rule, active = well fitted curve in the direction sought with a large enough effect; inconclusive = small, poorly fitted or top-dose-only effect, or another doubt; inactive = no such curve, though single readings can be large; an effect the other way counts as inactive or inconclusive.

COc1ccc(N2CCN(C(c3ccccc3)c3nnc(-c4ccccc4Cl)o3)CC2)cc1 (stereo not given) was read as TbPYK inhibitor inactive.
For C1=CCC(CN2CCN(C3CCCCCC3)CC2)CC1 (stereo not given) the results were RE007 growth inh inactive, LmPK inhibitor inactive, Giardia FBPA inh-1 14µM, TbPYK inhibitor inactive, Giardia growth inactive, Mammalian tox inactive, Giardia FBPA inh-2 inactive, Rabbit FBPA inh inactive and GAPDH counter inactive.
For CCOC(=O)c1[nH]cnc1C(=O)O the results were RE007 growth inh inactive, LmPK inhibitor inactive, Giardia FBPA inh-1 17.7µM, TbPYK inhibitor inactive, Giardia growth inactive, Mammalian tox inactive, Giardia FBPA inh-2 inactive, Rabbit FBPA inh inactive and GAPDH counter inactive.
`N/C(=N\OC(=O)C1CCCCC1)c1ccncc1` gave RE007 growth inh inconclusive, LmPK inhibitor inactive, Giardia FBPA inh-1 inactive and TbPYK inhibitor inactive.
`N#Cc1cnc(Nc2nc3ccccc3o2)nc1-c1ccccc1` gave RE007 growth inh inactive, LmPK inhibitor inactive, Giardia FBPA inh-1 inactive and TbPYK inhibitor inactive.
Screening Nn1c(SCC(=O)Nc2ccccc2C(F)(F)F)nncc1=O returned RE007 growth inh inactive, LmPK inhibitor inactive, Giardia FBPA inh-1 20µM, TbPYK inhibitor inactive, Giardia growth inactive[10.4 µM], Mammalian tox inactive, Giardia FBPA inh-2 inactive, Rabbit FBPA inh inactive and GAPDH counter inactive.
O=C(NC(=S)Nc1nc2ccccc2s1)c1ccco1 was read as RE007 growth inh inactive, LmPK inhibitor inactive, Giardia FBPA inh-1 5µM, TbPYK inhibitor inactive, Giardia growth 7.94µM, Mammalian tox inconclusive, Giardia FBPA inh-2 inactive, Rabbit FBPA inh inactive and GAPDH counter inactive.
Screening CC/C(O)=N/S(=O)(=O)c1ccc(-c2c(-c3ccccc3)noc2C)cc1 returned TbPYK inhibitor inactive.
`O=C(Nc1cccc(NC(=O)c2ccco2)c1)c1ccc2c(c1)OCCO2` gave RE007 growth inh inactive, LmPK inhibitor inactive, Giardia FBPA inh-1 inactive and TbPYK inhibitor inactive.
`COc1ccc(CCN(C)C(=O)C2CCCN(C3CCN(Cc4ccccc4)CC3)C2)cc1OC` (stereo not given) gave RE007 growth inh inactive, LmPK inhibitor inactive, Giardia FBPA inh-1 18µM, TbPYK inhibitor inactive, Giardia growth inconclusive, Mammalian tox inactive, Giardia FBPA inh-2 inactive, Rabbit FBPA inh inactive and GAPDH counter inactive.
`CC1=CC(=O)NP(=O)(Oc2ccc3ccccc3c2)N1` (stereo not given) gave RE007 growth inh inactive, LmPK inhibitor inactive, Giardia FBPA inh-1 16µM, TbPYK inhibitor inconclusive, Giardia growth inconclusive, Mammalian tox inactive, Giardia FBPA inh-2 inactive, Rabbit FBPA inh inactive and GAPDH counter inactive.
For O=C(CSc1nnc(-c2ccccc2)c(-c2ccccc2)n1)Nc1ccccc1Cl the results were TbPYK inhibitor inactive.
Screening CC(C)CN(c1ccccc1)S(=O)(=O)c1nnc(NC(=O)C2CCCCC2)s1 returned TbPYK inhibitor inactive.
For Cc1ccc(N2CCN(CC3CC=CCC3)CC2)cc1 (stereo not given) the results were RE007 growth inh inactive, LmPK inhibitor inactive, Giardia FBPA inh-1 inactive and TbPYK inhibitor inactive.
`O=C(N/N=C/c1ccccn1)c1cccs1` gave RE007 growth inh inactive, LmPK inhibitor inactive, Giardia FBPA inh-1 13µM, TbPYK inhibitor inactive, Giardia growth inactive, Mammalian tox inactive, Giardia FBPA inh-2 inactive, Rabbit FBPA inh inactive and GAPDH counter inactive.
Screening CCOc1cc(C(=O)NC(=S)Nc2cccnc2)cc(OCC)c1OCC returned RE007 growth inh inactive, LmPK inhibitor inactive, Giardia FBPA inh-1 11µM, TbPYK inhibitor inactive, Giardia growth inactive[10.4 µM], Mammalian tox inactive, Giardia FBPA inh-2 inactive, Rabbit FBPA inh inactive and GAPDH counter inactive.

Compound activity: PubChem, National Center for Advancing Translational Sciences (NCATS)
